Where “and” joins values, the source holds several entries; their conditions need not be identical. Equal values may be shown once. Inconclusive results are not listed. Unmarked numbers belong to inactive results. Calls of active or inactive are those of the source. Calls follow the shape of the dose curve; as a rule, active = well fitted inhibition curve with a large enough effect; inconclusive = small, poorly fitted or top-dose-only effect; inactive = flat fitted curve, though single readings scatter.
Test system: Zika virus NS2B-NS3 protease
Assay: Primary screen GU AMC qHTS for Zika virus inhibitors (AID 1347154); also: nearly all actives have a fitted effect of over 70% in size;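 as to activity change, negative = inhibition: 0% = no-inhibitor control and -100% = no-enzyme control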
Conditions: Zika NS2B-NS3 unlinked protease, AMC fluorogenic substrate; series mostly up to 54.1 µM; activity change, negative = inhibition: at the top concentration
Description: Avindra Nath, Ph.D., National Institute of Neurological Disorders and Stroke (NINDS), Bethesda, MD
Radhakrishnan Padmanabhan, Ph.D., Georgetown University (GU), Washington D.C.
Zika Virus causes congenital defects, including microcephaly and is associated with Guillain-Barre syndrome, eningoencephalitis and myelitis in infected adult. […] Using a target-based approach, we hope to establish a screening paradigm to uncover novel, cell-active NS2B-NS3 protease (Zika Virus) specific inhibitors from NCATS' collection of small molecules using qHTS.
Early Translation Branch (ETB)
National Center for Advancing Translational Sciences (NCATS), Rockville, MD
National Institute of Health (NIH), Bethesda, Maryland
Padmanabhan lab provided the NS2B hydrophilic domain and NS3 protease domain in a noncovalent complex used for the unlinked assay. Control compound aprotinin is obtained from Thermo Scientific (#78432; Waltham, Massachusetts). NS2B-NS3 AMC substrate (Bz-Nle-Lys-Arg-Arg-AMC; Nle-KRR-AMC) purchased from Bachem (#I-1995; Torrance, CA). Ac-VKTGKR-AMC purchased from Genscript or Bachem, Ac-FAAGKR-AMC purchased from Genscript, Ac-GLVKRR-AMC purchased from Genscript, Ac-LKKR-AMC purchased from Genscript.
GU AMC unlinked NS2B-NS3 protease qHTS protocol
Briefly, 3 microL of Zika virus unlinked NS2B-NS3 protease (25 nM for linked final concentration), in assay buffer (10 mM Tris-HCl pH 8.0 with 0.01% Tween 20) was dispensed into a 1,536-well solid-bottom black plate (Greiner Bio One, Monroe, NC). […] Plates were then read immediately on a ViewLux High-throughput CCD imager (PerkinElmer, Waltham, MA) equipped with standard UV fluorescence optics (340(30) nm excitation, 450(20) nm emission) then incubated (room temperature, protected from light) for 15 minutes (~20% conversion). The change in fluorescence intensity over the 15-minute reaction period was normalized against no-inhibitor and no-enzyme controls and the resulting percent inhibition data were fitted to a 4-parameter Hill equation. Aprotinin was used as the intraplate control.
Potency is read from the fitted curve at half-maximal effect.

Compound	Potency	activity change, negative = inhibition
COc1ccc(C(=O)c2c(C)n(CCN3CCOCC3)c3ccccc23)cc1	inactive	
CN1C(=S)CN=C(c2ccccc2)c2cc(Cl)ccc21		4.75%
CN1C[C@H](CNC(=O)OCc2ccccc2)C[C@@H]2c3cccc4c3c(cn4C)C[C@H]21		-9.16%
CCN(C(C)=O)c1cccc(-c2ccnc3c(C#N)cnn23)c1	31.6 µM (active)	
Oc1cccc2cccnc12		-9% [at 104 µM]
O=C1CC[C@@]2(O)[C@H]3Cc4ccc(O)c5c4[C@@]2(CCN3CC2CC2)[C@H]1O5	inactive	
COC[C@H]1OC(=O)c2coc3c2[C@@]1(C)C1=C(C3=O)C2CCC(=O)[C@@]2(C)C[C@H]1OC(C)=O (stereo not given in full)	inactive	
C[C@]12CCC(=O)C(O)=C1CC[C@@H]1[C@@H]2CC[C@]2(C)C(=O)CC[C@@H]12		-1.04%
Clc1ccc(CCC(Cn2ccnc2)Sc2c(Cl)cccc2Cl)cc1 (stereo not given)	inactive	
CC1NCCOC1c1ccccc1 (stereo not given)		1.25%
N#CC(C#N)=Cc1ccc(O)c(O)c1	inactive	
COc1ccc2c(c1OC)CN1CCc3cc4c(cc3C1C2)OCO4 (stereo not given)	inactive	
O=C1NCN(c2ccccc2)C12CCN(CC1COc3ccccc3O1)CC2 (stereo not given)	inactive	
NCC1(CC(=O)O)CCCCC1	inactive	
CC[N+]1(C)CCCC(OC(=O)C(O)(c2ccccc2)c2ccccc2)C1 (stereo not given)		4.88%
CCC(C(N)=O)N1CCCC1=O (stereo not given)	inactive	
Cc1ncc(CNC(=O)N(CCCl)N=O)c(N)n1		-2.09%
CCC(COC(=O)c1cc(OC)c(OC)c(OC)c1)(c1ccccc1)N(C)C (stereo not given)		-6.15%
O=C(NC(O)C(Cl)(Cl)Cl)NC(O)C(Cl)(Cl)Cl (stereo not given)		-0.419%
NCCc1cc(O)c(O)cc1O	4.55 µM (active) and 21.2 µM (active)	

Compound	Potency	activity change, negative = inhibition
CC1OC(C)OC(C)O1 (stereo not given)		-2.95%
CC(=O)[C@H]1CC[C@H]2[C@@H]3CC[C@H]4C[C@](C)(O)CC[C@]4(C)[C@H]3CC[C@]12C		2.39%
CCN(CC)CCN1C(=O)CN=C(c2ccccc2F)c2cc(Cl)ccc21		5.57%
CN(C)CCN(C)CCc1ccc(Cl)c(Cl)c1	inactive	
O=[N+]([O-])c1cc([As](=O)(O)O)ccc1O		-1.67%
CC(C)(N)Cc1ccc(Cl)cc1		-3.06%
CC(=O)Nc1cc([As](=O)(O)O)ccc1O		-7.34%
CC(C)CC(N(C)C)C1(c2ccc(Cl)cc2)CCC1 (stereo not given)	inactive	
Cc1ccc(-c2nc3ccc(C)cn3c2CC(=O)N(C)C)cc1	31.6 µM (active)	
COc1ccc(Cc2nccc3cc(OC)c(OC)cc23)cc1OC	inactive	
OCCOc1ccccc1		0.226%
COc1ccc(C(CN(C)C)C2(O)CCCCC2)cc1 (stereo not given)	inactive	
O=c1[nH]c2ccccc2n1CCCN1CCC(n2c(=O)[nH]c3cc(Cl)ccc32)CC1	inactive	
CNCC(O)c1ccc(O)cc1 (stereo not given)	inactive	
CCCN1CCC[C@@H]2Cc3[nH]ncc3C[C@H]21	inactive	
C[C@@H]1[C@@H](CC(C[C@H]2O[C@@H]3O[C@]4(C)CC[C@@H]5[C@H](C)CC[C@@H]([C@H]2C)[C@@]35OO4)C[S+](=O)([O-])c2ccc(COC(=O)N(C)C)cc2)O[C@@H]2O[C@]3(C)CC[C@H]4[C@H](C)CC[C@@H]1[C@@]24OO3 (stereo not given in full)		4.33%
CCOP(=S)(OCC)Oc1cc(C)nc(C(C)C)n1		-1.31%
C[C@@H]1O[C@@H](O[C@H]2C[C@@H](O)[C@]3(CO)[C@H]4[C@H](O)C[C@]5(C)[C@@H](C6=CC(=O)OC6)CC[C@]5(O)[C@@H]4CC[C@]3(O)C2)[C@H](O)[C@H](O)[C@H]1O	inactive	
CC(CCc1ccccc1)NC(C)C(O)c1ccc(O)cc1 (stereo not given)		0.869%
NN=C(N)N	inactive	

— PubChem BioAssay (NCATS)
